Assay results from PubChem BioAssay (NCATS).
Results filed as inconclusive are left out. Where a call stands in place of a potency, no number is given. Unmarked numbers belong to inactive results. Active and inactive are the calls of the source. Calls follow the shape of the dose curve; as a rule, active = well fitted curve in the direction sought with a large enough effect; inconclusive = small, poorly fitted or top-dose-only effect, or another doubt; inactive = no such curve, though single readings can be large; an effect the other way counts as inactive or inconclusive.

Columns and labels:
[1] = molecular target: Rap guanine nucleotide exchange factor 3 (Homo sapiens) (UniProt O95398); test: Confirmatory qHTS for antagonist of cAMP-regulated guanine nucleotide exchange factor 3 (EPAC1) (AID 1645880); also: nearly all actives have a fitted effect of over 55% in size; also: potency is read from the fitted curve at half-maximal effect
Summary of the method: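 Released BODIPY-GDP fluoresces less than Rap1-bound BODIPY-GDP; the signal is followed at 480/540 nm at 5-min intervals over 30 min, after 5 min at room temperature. Reactions contain 100 nM EPAC1, 250 nM RAP1B-BODIPY-GDP and 50 uM GDP; results are normalized to ATA and DMSO.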

[2] = molecular target: Rap guanine nucleotide exchange factor 3 (Homo sapiens) (UniProt O95398); test: Confirmatory qHTS for agonist of cAMP-regulated guanine nucleotide exchange factor 3 (EPAC1) (AID 1645881); also: nearly all actives have a fitted effect of over 75% in size; also: potency is read from the fitted curve at half-maximal effect;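 as to activation: EPAC1 catalysed release of BODIPY-GDP from Rap1B seen as fluorescence loss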
[3] = molecular target: Rap guanine nucleotide exchange factor 4 (Homo sapiens) (UniProt Q8WZA2); test: Confirmatory qHTS for agonist of cAMP-regulated guanine nucleotide exchange factor 4 (EPAC2) (AID 1645884);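 also: nucleotide exchange releases bodipy-GDP from Rap1 and this lowers its fluorescence; nearly all actives have a fitted effect of over 65% in size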; also: potency is read from the fitted curve at half-maximal effect
[4] = molecular target: Rap guanine nucleotide exchange factor 4 (Homo sapiens) (UniProt Q8WZA2); test: Confirmatory qHTS for antagonist of cAMP-regulated guanine nucleotide exchange factor 4 (EPAC2) (AID 1645885); also: nearly all actives have a fitted effect of over 25% in size; also: potency is read from the fitted curve at half-maximal effect
[5] = molecular target: Rap guanine nucleotide exchange factor 3 (Homo sapiens) (UniProt O95398); test: Counterscreen qHTS for antagonist of cAMP-regulated guanine nucleotide exchange factor 3 (EPAC1) (AID 1645888)
Summary of the method: (§1)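 Rap1B-BODIPY-GDP 250 nM + GDP 50 uM; cpds 7-pt, final 9.74 nM–152 uM (activator mode) or from 7.32 nM upwards (inhibitor mode); RT; FI 480/540 nm at 5 and 30 min, then ± cAMP, reread.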

[6] = molecular target: Rap guanine nucleotide exchange factor 3 (Homo sapiens) (UniProt O95398); test: Counterscreen qHTS for agonist of cAMP-regulated guanine nucleotide exchange factor 3 (EPAC1) (AID 1645889); also: nearly all actives have a fitted effect of over 40% in size; also: potency is read from the fitted curve at half-maximal effect
Summary of the method: as §1

Chain of Rap guanine nucleotide exchange factor 4 (Homo sapiens) (Q8WZA2 whole entry, looked up): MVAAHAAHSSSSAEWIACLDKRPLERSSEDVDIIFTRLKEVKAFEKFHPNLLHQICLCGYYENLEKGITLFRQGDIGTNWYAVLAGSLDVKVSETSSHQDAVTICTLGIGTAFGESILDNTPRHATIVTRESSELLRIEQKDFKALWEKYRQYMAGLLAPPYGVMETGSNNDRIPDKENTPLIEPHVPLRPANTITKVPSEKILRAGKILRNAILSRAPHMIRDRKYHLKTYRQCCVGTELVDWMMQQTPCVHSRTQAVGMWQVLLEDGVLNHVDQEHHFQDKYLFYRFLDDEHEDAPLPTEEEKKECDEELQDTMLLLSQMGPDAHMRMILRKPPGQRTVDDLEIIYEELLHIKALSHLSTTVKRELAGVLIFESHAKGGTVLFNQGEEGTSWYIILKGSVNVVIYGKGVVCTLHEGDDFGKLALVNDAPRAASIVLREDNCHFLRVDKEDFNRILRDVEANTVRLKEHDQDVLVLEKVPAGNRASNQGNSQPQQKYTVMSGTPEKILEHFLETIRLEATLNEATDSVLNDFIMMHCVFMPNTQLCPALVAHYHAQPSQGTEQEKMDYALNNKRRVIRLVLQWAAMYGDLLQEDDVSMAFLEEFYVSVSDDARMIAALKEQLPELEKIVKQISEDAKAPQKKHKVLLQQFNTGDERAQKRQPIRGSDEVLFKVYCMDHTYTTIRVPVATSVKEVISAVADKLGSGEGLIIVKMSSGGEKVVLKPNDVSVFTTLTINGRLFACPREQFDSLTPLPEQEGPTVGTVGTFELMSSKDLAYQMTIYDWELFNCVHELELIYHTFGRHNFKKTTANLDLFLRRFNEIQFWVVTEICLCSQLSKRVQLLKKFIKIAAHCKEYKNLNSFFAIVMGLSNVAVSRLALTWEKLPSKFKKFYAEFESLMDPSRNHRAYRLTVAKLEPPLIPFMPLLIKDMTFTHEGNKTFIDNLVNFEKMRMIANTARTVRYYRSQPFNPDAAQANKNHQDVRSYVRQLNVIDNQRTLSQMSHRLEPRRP
Chain of Rap guanine nucleotide exchange factor 3 (Homo sapiens) (O95398 whole entry, looked up): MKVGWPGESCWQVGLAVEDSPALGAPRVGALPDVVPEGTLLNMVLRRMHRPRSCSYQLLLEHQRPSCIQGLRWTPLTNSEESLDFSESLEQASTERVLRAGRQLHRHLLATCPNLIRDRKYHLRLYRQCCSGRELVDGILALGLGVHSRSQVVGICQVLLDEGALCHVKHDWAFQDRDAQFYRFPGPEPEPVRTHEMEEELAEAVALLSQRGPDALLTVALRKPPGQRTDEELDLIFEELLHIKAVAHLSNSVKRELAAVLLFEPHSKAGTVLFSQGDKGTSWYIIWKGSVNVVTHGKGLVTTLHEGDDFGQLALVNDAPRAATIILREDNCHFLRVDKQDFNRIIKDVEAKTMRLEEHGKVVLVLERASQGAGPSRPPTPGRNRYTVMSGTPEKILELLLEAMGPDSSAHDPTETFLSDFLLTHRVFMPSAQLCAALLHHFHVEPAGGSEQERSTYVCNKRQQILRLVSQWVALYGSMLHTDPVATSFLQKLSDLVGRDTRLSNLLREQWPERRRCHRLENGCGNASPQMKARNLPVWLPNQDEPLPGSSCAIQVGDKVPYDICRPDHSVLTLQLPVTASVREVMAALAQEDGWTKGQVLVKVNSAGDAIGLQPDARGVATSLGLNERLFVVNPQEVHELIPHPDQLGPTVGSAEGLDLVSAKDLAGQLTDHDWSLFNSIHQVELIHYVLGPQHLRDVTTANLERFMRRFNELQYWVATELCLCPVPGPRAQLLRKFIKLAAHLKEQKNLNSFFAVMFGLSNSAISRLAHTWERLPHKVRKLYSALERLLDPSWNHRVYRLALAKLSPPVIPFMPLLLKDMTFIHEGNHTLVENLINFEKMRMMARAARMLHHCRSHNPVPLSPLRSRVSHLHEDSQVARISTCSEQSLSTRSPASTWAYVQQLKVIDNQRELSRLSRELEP

Row | SMILES | Potency [1] | Potency [2] | Potency [3] | Potency [4] | Potency [5] | Potency [6] | activation [3] | activity change, negative = inhibition [5] | activation [6] | outcome [4]
1 | CCc1cccc2sc(NC(=O)c3ccc(N4C(=O)CCC4=O)cc3)nc12 | inactive | inactive | inactive | inactive | inactive | inactive | – | – | – | –
2 | O=C(COC(=O)c1cccc(-n2cnnn2)c1)c1ccc(F)cc1 | inactive | inactive | – | inactive | – | – | 8.21% [at 17.1 µM, percent relative to cAMP agonist control] | -3.01% [at 30.8 µM] | 4.41% [at 30.8 µM] | –
3 | O=C1c2cccc3cccc(c23)N1Cc1ccc(F)cc1 | inactive | inactive | – | inactive | – | – | 1.12% [at 17.1 µM, percent relative to cAMP agonist control] | -16.7% [at 30.8 µM] | 4.85% [at 30.8 µM] | –
4 | CCCCC(=O)N(c1ccc(C(=O)O)cc1)c1nc(-c2ccc(Cl)cc2)c(CC)s1 | 50.1 µM (active) | inactive | – | inactive | – | – | 5.89% [at 17.1 µM, percent relative to cAMP agonist control] | -5.84% [at 30.8 µM] | 19.6% [at 30.8 µM] | –
5 | CCN(CC)c1ccc2cc(-c3nnc(-c4ccccc4)o3)c(=O)oc2c1 | inactive | 15.8 µM (active) | 15.8 µM (active) | 4.26 µM (active) | inactive | 15.8 µM (active) | – | – | – | –
6 | CC1=CC=CC2=NC(=O)CC(C)(C(=O)N(CC(=O)NC(C)C)C3CCCC3)N12 (stereo not drawn) | inactive | inactive | – | inactive | – | – | 3.39% [at 17.1 µM, percent relative to cAMP agonist control] | -13.5% [at 30.8 µM] | 26.5% [at 30.8 µM] | –
7 | Cc1cccc(NC(=S)NC(=O)/C=C/c2ccco2)c1 | 75.7 µM (active) | inactive | inactive | inactive | inactive | inactive | – | – | – | –
8 | COc1ccc(N2CCN(C(=O)CCc3ccccc3OC)CC2)cc1 | inactive | inactive | inactive | inactive | inactive | inactive | – | – | – | –
9 | CC(NC(=O)c1cc(S(=O)(=O)N2CCOCC2)ccc1N1CCCC1)c1ccc(Cl)c(Cl)c1 (stereo not drawn) | inactive | inactive | inactive | inactive | inactive | inactive | – | – | – | –
10 | Cc1ccc(NC(=O)N2CCN(c3nnc(C)c4c(C)n(-c5ccc(Cl)cc5)nc34)CC2)c(C)c1 | inactive | inactive | inactive | inactive | inactive | inactive | – | – | – | –
11 | COc1cnc(-c2ccccn2)nc1Oc1c(C)cccc1C | inactive | inactive | inactive | inactive | inactive | inactive | – | – | – | –
12 | Cc1nc(N)sc1C(=O)N1N=N1 | inactive | inactive | inactive | inactive | inactive | inactive | – | – | – | –
13 | Cn1c(COc2ccc(Cl)cc2)nc2ccccc2c1=O | 25.1 µM (active) | inactive | – | inactive | – | – | 4.13% [at 17.1 µM, percent relative to cAMP agonist control] | 1.04% [at 30.8 µM] | 5.9% [at 30.8 µM] | –
14 | Cc1cccc(-c2nc(SCC(=O)Nc3cccc(C(F)(F)F)c3)n3[nH]c(=O)cc3n2)c1 | 84.9 µM (active) | inactive | inactive | inactive | inactive | inactive | – | – | – | –
15 | COc1cccc(/C=C2\SC(=S)N(NS(=O)(=O)c3ccccc3)C2=O)c1OC | 33.8 µM (active) | inactive | inactive | 37.9 µM (active) | inactive | inactive | – | – | – | –
16 | Cc1ccc(-c2csc(NC(=O)c3ccc(Br)cc3)c2C(=O)O)cc1 | 33.8 µM (active) | inactive | inactive | inactive | inactive | inactive | – | – | – | –
17 | CC(=O)Nc1nc(C)c(Oc2ccc(Cl)cc2Cl)c(=O)[nH]1 | inactive | inactive | – | inactive | – | – | 0% [at 17.1 µM, percent relative to cAMP agonist control] | -5.48% [at 30.8 µM] | 7.36% [at 30.8 µM] | –
18 | COc1ccc(CCNC(=O)CCCCCn2c(SCC(N)=O)nc3cc4c(cc3c2=O)OCO4)cc1OC | inactive | inactive | inactive | inactive | inactive | inactive | – | – | – | –
19 | O=C1O/C(=C/c2ccccc2)N=C1c1ccccc1 | inactive | inactive | inactive | inactive | inactive | inactive | – | – | – | –
20 | Cc1ccc(CNS(=O)(=O)c2ccc(-n3cnnn3)c(C)c2)cc1 | inactive | inactive | – | inactive | – | – | 4.56% [at 17.1 µM, percent relative to cAMP agonist control] | 3.48% [at 30.8 µM] | 5.31% [at 30.8 µM] | –
21 | COCCOC(=O)C(C#N)c1nc2ccccc2nc1N1CCN(Cc2ccccc2)CC1 (stereo not drawn) | inactive | inactive | – | inactive | – | – | 10.5% [at 17.1 µM, percent relative to cAMP agonist control] | 4.89% [at 30.8 µM] | 38.2% [at 30.8 µM] | –
22 | O=c1c2ccccc2[nH]c(=S)n1-c1cccc(S(=O)(=O)N2CCCC2)c1 | inactive | inactive | inactive | inactive | inactive | inactive | – | – | – | –

Row | SMILES | Potency [1] | Potency [2] | Potency [3] | Potency [4] | Potency [5] | Potency [6] | activation [3] | activity change, negative = inhibition [5] | activation [6] | outcome [4]
23 | N#CC(C(=O)NCc1ccco1)c1nc2ccccc2nc1N1CCOCC1 (stereo not drawn) | inactive | inactive | – | inactive | – | – | 4.26% [at 17.1 µM, percent relative to cAMP agonist control] | -11.6% [at 30.8 µM] | 19.4% [at 30.8 µM] | –
24 | Cc1cc2ccccn2c1C(=O)c1ccc(Cl)cc1 | inactive | inactive | inactive | inactive | inactive | 0.141 µM (active) | – | – | – | –
25 | CCOC(=O)c1cc2n(c1N)-c1ccccc1C2=O | inactive | 100 µM (active) | 100 µM (active) | 23.9 µM (active) | inactive | 31.6 µM (active) | – | – | – | –
26 | CC(C)Sc1nc2sccc2c(=O)n1-c1ccccc1 | inactive | inactive | inactive | 42.6 µM (active) | inactive | inactive | – | – | – | –
27 | CCOC(=O)c1ccccc1NC(=O)CSc1nccn1Cc1ccco1 | inactive | inactive | inactive | inactive | inactive | inactive | – | – | – | –
28 | O=C(O)C1CSC(c2ccco2)N1 (stereo not drawn) | inactive | inactive | – | inactive | – | – | 15.3% [at 17.1 µM, percent relative to cAMP agonist control] | -26.6% [at 30.8 µM] | 2.32% [at 30.8 µM] | –
29 | CCNC(C(=O)c1c[nH]c2c(CC)cccc12)c1ccccc1 (stereo not drawn) | inactive | inactive | inactive | inactive | inactive | inactive | – | – | – | –
30 | COc1cccc(-n2nnc3c(=O)n(C/C=C/c4ccccc4)cnc32)c1 | inactive | inactive | – | inactive | – | – | 6.54% [at 17.1 µM, percent relative to cAMP agonist control] | 2.95% [at 30.8 µM] | 17.3% [at 30.8 µM] | –
31 | CCOC(=O)c1sc(NC(=O)c2ccncc2)nc1C | inactive | inactive | inactive | inactive | inactive | inactive | – | – | – | –
32 | COCCCn1c(=O)/c(=C\c2ccc(OC(F)F)c(OC)c2)s/c1=C(/C#N)C(N)=O | inactive | inactive | inactive | inactive | inactive | inactive | – | – | – | –
33 | Cc1nc(=O)c(-c2ccccc2)c(C)n1CCCCCC(=O)O | inactive | inactive | – | inactive | – | – | 0.623% [at 17.1 µM, percent relative to cAMP agonist control] | -38.6% [at 30.8 µM] | 4.21% [at 30.8 µM] | –
34 | CSc1ccccc1NC(=O)COc1ccccc1C | inactive | inactive | – | inactive | – | – | 11.3% [at 17.1 µM, percent relative to cAMP agonist control] | -1.84% [at 30.8 µM] | 4.86% [at 30.8 µM] | –
35 | Cc1ccccc1-c1cc(C(=O)NCc2ccc3c(c2)OCO3)n(CC2CC(c3cccnc3)=NO2)n1 (stereo not drawn) | inactive | inactive | inactive | inactive | inactive | inactive | – | – | – | –
36 | CCc1nc2c(OCc3ccc(C#N)cc3)cccn2c1N(C)C(=O)c1ccc(C)cc1 | inactive | inactive | inactive | 19 µM (active) | inactive | inactive | – | – | – | –
37 | CCOc1cc(C(=O)Nc2ccc3c(c2)n(C)c(=O)c(=O)n3C)cc(OCC)c1OCC | inactive | inactive | inactive | – | inactive | inactive | – | – | – | inactive [at 12.7 µM]
38 | COC(=O)C1=CN(c2ccc(F)cc2)C(N)=C(C#N)C1c1cccc(OC)c1OC (stereo not drawn) | inactive | inactive | – | inactive | – | – | 4.9% [at 17.1 µM, percent relative to cAMP agonist control] | -6.52% [at 30.8 µM] | 17% [at 30.8 µM] | –
39 | CC(C)(C)c1ccc(C(CC(=O)O)NC(=O)CSc2ccccc2)cc1 (stereo not drawn) | inactive | inactive | inactive | inactive | inactive | inactive | – | – | – | –
40 | Cc1ccc(S(=O)(=O)NCCC(=O)N2CC(C)OC(C)C2)cc1 (stereo not drawn) | inactive | inactive | inactive | inactive | inactive | inactive | – | – | – | –
41 | O=C1c2ccccc2S(=O)(=O)c2cc(N3CCC4(CC3)OCCO4)ccc21 | inactive | inactive | inactive | 84.9 µM (active) | inactive | 14.1 µM (active) | – | – | – | –
42 | S=C(Nc1cccc2ccccc12)NC1CCCCC1 | inactive | inactive | – | inactive | – | – | 0.103% [at 17.1 µM, percent relative to cAMP agonist control] | 5.07% [at 30.8 µM] | 5.1% [at 30.8 µM] | –
43 | CCN(CC(=O)Nc1ccccc1C(F)(F)F)C(=O)CCOc1ccccc1C | inactive | inactive | – | inactive | – | – | -3.64% [at 17.1 µM, percent relative to cAMP agonist control] | -14% [at 30.8 µM] | 1.11% [at 30.8 µM] | –
